# Results filed as inconclusive are left out. Entries that show only a call come without a potency. Calls of active or inactive are those of the source. Calls come from the whole dose curve; as a rule, active = well fitted cell-killing curve with a large enough effect; inconclusive = small, poorly fitted or top-dose-only effect; inactive = flat fitted curve, though single readings scatter.
# Assay: Cellular viability qHTS for adrenocortical cancer (ACC) cell line NCI-H295R (AID 1963990); note: nearly all actives have a fitted effect of over 60% in size
# Conditions: CellTiter-Glo ATP luminescence, 48 h; series mostly up to 46.1 µM
# In short: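 Luminescent ATP read-out (CellTiter-Glo, 20 min RT) after 48 h drug exposure of NCI-H295R cells; a titration up to 46 uM final. Data normalized to doxorubicin (100% inhibition) and DMSO (0%); 4-parameter fit gives IC50, max response.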
# Potency is the fitted concentration of half-maximal effect.
row,SMILES,Potency
1,CC1=C2[N-][C@H]([C@H](CC(N)=O)[C@@]2(C)CCC(=O)NC[C@@H](C)OP(=O)([O-])O[C@H]2[C@@H](O)[C@@H](n3cnc4cc(C)c(C)cc43)O[C@@H]2CO)[C@]2(C)N=C(C(C)=C3N=C(C=C4N=C1[C@@H](CCC(N)=O)C4(C)C)[C@@H](CCC(N)=O)[C@]3(C)CC(N)=O)[C@@H](CCC(N)=O)[C@]2(C)CC(N)=O.O.[Co+2],inactive
2,Cc1cccc(-c2[nH]ncc2-c2ccc(F)c(-c3cnn(CCO)c3)c2)n1,inactive
3,CC1Oc2cc(cnc2N)-c2c(nn(C)c2C#N)CN(C)C(=O)c2ccc(F)cc21 (centres undefined),20 µM (active)
4,O=C(Oc1cccc2cccnc12)c1ccccc1,23.1 µM (active)
